# Shown are actives, neighbours in structure and some others; about 4% of the full set was active somewhere.
# Mtb bLac sens: beta-lactam sensitization of Mtb H37Rv. M. tuberculosis H37Rv growth with meropenem, percent inhibition. inhibition, % at 25 µM. 0.27% of 330,000 active. AID 434955;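 further: growth measured after seven days incubation then overnight dye step; 0% = bacteria only wells and 100% = bacteria with antibiotic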
# Rv3671c protease: inhibits the M. tuberculosis serine protease Rv3671c. 0.048% of 320,000 active. inhibition, % at 5.96 µM. P9WHR9; in the data active means inhibition above about 38%;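 further: extracellular domain of Rv3671c used as enzyme; 0% = enzyme with DMSO and 100% = no enzyme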
# Mtb UGM inh: inhibitors of M. tuberculosis UDP-galactopyranose mutase; P9WIQ1; 0.06% of 320,000 active; inhibition, % at 10 µM; purified UGM, fluorescence polarization probe displacement; in the data active means inhibition above about 10%, passing the limit was not always enough
# Target sequence (P9WIQ1 whole entry, looked up): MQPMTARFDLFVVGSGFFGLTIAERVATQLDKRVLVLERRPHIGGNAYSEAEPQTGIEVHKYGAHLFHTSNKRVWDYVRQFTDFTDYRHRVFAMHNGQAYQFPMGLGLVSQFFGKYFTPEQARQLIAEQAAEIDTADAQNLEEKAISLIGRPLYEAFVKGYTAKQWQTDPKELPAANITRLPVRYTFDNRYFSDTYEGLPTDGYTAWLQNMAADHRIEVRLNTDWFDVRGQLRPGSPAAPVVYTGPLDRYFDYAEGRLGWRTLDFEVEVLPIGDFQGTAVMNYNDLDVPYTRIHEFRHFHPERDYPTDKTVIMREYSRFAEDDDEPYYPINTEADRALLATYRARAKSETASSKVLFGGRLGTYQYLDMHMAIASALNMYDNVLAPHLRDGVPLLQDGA
# FBA Mtb inh: inhibits M. tuberculosis FBA enzyme; P9WQA3; purified M. tuberculosis FBA, fluorescence read-out; inhibition, % at 1 µM; 2.3% of 360,000 active; AID 588726; in the data active means inhibition above about 27%;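 further: 0% = vehicle and 100% = reference inhibitor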
# RecA splice inh: blocks M. tuberculosis RecA intein splicing. AID 2221. cell-free RecA intein splicing, fluorescence. inhibition, % (concentration not given with the values). 0.75% of 290,000 active; in the data active means inhibition above about 30%;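 further: 0% = vehicle wells and 100% = reference inhibitor control wells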
# GDH-TPI counter-1: inhibits GDH-TPI coupling enzymes, artifact for Mtb FBA screen | GDH-TPI coupled enzyme counterscreen, NADH absorbance | inhibition, % at 4.8 µM | 1.2% of 360,000 active | AID 588335; in the data active means inhibition above about 30%;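 further: 0% = DMSO wells and 100% = wells lacking the enzyme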
# Mtb FBA inh conf: confirmation of M. tuberculosis fructose-bisphosphate aldolase inhibitors; purified M. tuberculosis FBA, fluorescence read-out; AID 651616; 78% of 5,600 active; shares compounds with FBA Mtb inh; inhibition, % at 1 µM; in the data active means inhibition above about 27%;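 further: 0% = vehicle wells and 100% = reference inhibitor wells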
# GDH-TPI counter-2: GDH-TPI inhibition counter-screen for FBA inhibitors | shares compounds with FBA Mtb inh | GDH-TPI coupled enzyme counterscreen, fluorescence | inhibition, % at 1 µM | 81% of 5,600 active; in the data active means inhibition above about 10%
# GDH-TPI DR: inhibits GDH-TPI coupling enzymes in dose response; AID 652145; 79% of 170 active; GDH-TPI coupled enzyme assay, fluorescence, artifact counterscreen; shares compounds with FBA Mtb inh; IC50, µM
# Numbers without * were called inactive; x = no result given; + = active, no number. Unless noted, how the calls were made is not given here.
SMILES,Mtb bLac sens,Rv3671c protease,Mtb UGM inh,FBA Mtb inh,RecA splice inh,GDH-TPI counter-1,Mtb FBA inh conf,GDH-TPI counter-2,others
Cn1c(=O)c2c(nc(SCc3ccc(F)cc3)n2C)n(C)c1=O,6.0,1.9,0.5,-0.3,-0.4,-1.1,x,x,
O=C(O)c1cn(-c2ccc(F)cc2)c2cc(N3CCNCC3)c(F)cc2c1=O,x,x,x,33.3*,x,8.8,169.9*,136.4*,
Cc1cccc(C2Nc3ccccc3C(=O)N2c2ccccc2)n1 (configuration not stated),12.2,2.1,-1.4,61.4*,-3.8,-2.4,47.2*,46.4*,
O=C(O)c1ccc2oc(=O)c(S(=O)(=O)c3ccccc3)cc2c1,-2.6,-8.4,-2.1,-0.7,-1.5,24.8,x,x,
Cn1c(NCCCO)nc2ccccc21,3.9,5.5,2.0,1.5,-2.6,-2.4,x,x,
CN(C(=O)c1ccc(NC(=O)Cc2ccc(NC(=O)C3CCN(C(=O)C4CC4)CC3)cc2)cc1)C1CC1,0.1,-0.8,-0.1,0.5,x,-11.4,x,x,
COc1ccc(C2C(C(=O)N3CCOCC3)=C(C)NC3=C2C(=O)CC(C)(C)C3)c(OC)c1 (configuration not stated),1.8,-9.6,-1.1,58.4*,-19.8,9.1,+,+,
COCC(=O)N(C)C1(c2nnnn2CCOC(=O)Nc2ccc(Cl)cc2)CCCC1,-7.2,-1.8,-1.6,1.6,0.2,-6.2,x,x,
CCC(=O)[C@@]1(C)[C@H](C)C[C@H]2[C@@H]3CCC4=CC(=O)C=C[C@]4(C)[C@H]3[C@@H](O)C[C@@]21C,-4.7,-0.7,0.7,-0.3,x,3.6,x,x,
C(=C\c1ccc2nncn2c1)/c1ccccc1,x,x,x,50.3*,x,12.8,11.3,-2.8,
CCC(=O)Nc1nnc(-c2cccs2)s1,-2.5,1.8,0.0,27.0*,-1.6,0.3,-0.3,-4.3,
CCOc1cc(/C=N/NC(=O)C(N)=O)cc(Br)c1O,-3.1,-0.3,1.0,-6.9,-6.3,23.3,x,x,
CCOC(=O)C1=C(COC(=O)c2cc(S(=O)(=O)N(C)C)ccc2C)NC(=O)NC1C (configuration not stated),-0.9,-3.5,-0.8,1.7,x,18.6,x,x,
COc1ccc(N2CC(O)(c3ccc(OC(F)F)cc3)[N+]3=C2CCCC3)cc1 (configuration not stated),5.7,1.0,1.2,-1.1,-2.5,0.0,x,x,
CCN(CC)CCN(Cc1cc2cc3c(cc2[nH]c1=O)OCO3)C(=S)NCCCN(C)C,-14.5,-2.9,2.5,35.2*,-4.8,30.4,30.1*,27.8*,
Cc1cc(C)c2nc(-c3ccccn3)cc(C(=O)NCCc3ccc(S(N)(=O)=O)cc3)c2c1,-0.1,-40.6,3.1,38.9*,6.2,5.0,164.5*,133.0*,
CCCCn1cc(C(=O)c2cc(Br)ccc2O)cc(C#N)c1=O,6.7,-10.1,-0.4,3.5,0.6,9.5,x,x,
Cc1nc2cc(-c3ccccc3)nn2c(C)c1CCC(=O)NCc1ccco1,0.6,-5.1,2.2,5.6,-1.0,7.5,x,x,
CCC1CCCCN1Cc1c(O)ccc2c(=O)c(-c3ccccc3)coc12 (configuration not stated),-0.3,-11.8,0.6,54.5*,0.3,21.4,41.4*,32.5*,
CC1(C)CC(=O)C/C(=N\NC(=O)CCc2ccc(S(=O)(=O)N3CCOCC3)cc2)C1,-11.7,2.4,1.4,-1.6,2.2,5.7,x,x,
Nc1nc2nccc(-c3cccnc3)n2n1,-8.3,-7.2,1.5,64.5*,2.1,19.2,-8.5,-4.9,
COc1ccc(-c2cnc3cccnn23)cn1,x,x,x,29.4*,x,-3.6,-8.1,-6.7,
CCn1c(C(C)NC(=O)c2ccc(Cl)cc2)n[nH]c1=S (configuration not stated),-0.4,4.0,1.1,39.6*,2.2,-2.5,107.2*,85.9*,
CSc1nnc(-c2sc(-c3ccccc3)nc2C)n1C,-0.3,1.4,-2.1,54.2*,-5.2,11.7,9.8,5.7,
Cc1c(OC(C)C(=O)N[C@H](C(=O)O)c2ccccc2)ccc2c3c(c(=O)oc12)CCCC3 (some centres not stated),2.5,-5.1,5.0,81.0*,-2.4,28.4,80.7*,59.1*,
SMILES,Mtb bLac sens,Rv3671c protease,Mtb UGM inh,FBA Mtb inh,RecA splice inh,GDH-TPI counter-1,Mtb FBA inh conf,GDH-TPI counter-2,others
Cc1c(OCC(=O)N2CCC(C(=O)O)CC2)ccc2c3c(c(=O)oc12)CCCC3,-1.9,0.7,4.3,66.1*,x,17.6,69.7*,57.7*,
CCc1nc(C(N)=O)c2[nH]c(=O)n(-c3ccccc3F)c2n1,1.6,-3.4,0.2,104.9*,-0.2,7.7,91.2*,74.0*,
Cc1ccccc1OCCNC(=S)Nc1ccccc1,-18.8,-5.2,1.4,-3.0,6.3,5.7,x,x,
COCCCNC(=O)c1cc2c(-c3ccc(Cl)cc3)nn(C)c2s1,7.7,-28.4,2.0,74.0*,3.8,19.7,76.8*,73.1*,
Cc1sc(-c2cccnc2)nc1OC(=O)C1CC1,-2.5,-1.2,-0.4,28.1*,-2.6,7.4,+,+,
CCOC(=O)N1CCN(C(=O)Nc2ccc3nc(C)c(C)nc3c2)CC1,-11.5,1.0,-0.6,43.0*,-0.8,13.7,+,+,
COC(=O)C1=CN(C)C=C(C(=O)OC)C1c1ccsc1,x,x,x,69.8*,-92.2,3.5,115.5*,117.8*,
CCCCCCCC[n+]1cccc2c3ccccc3ccc21,15.9,3.3,-1.6,67.0*,3.0,-3.1,65.1*,41.9*,
COc1cccc(CNC(=O)Cc2ccc(NC3=NC4CS(=O)(=O)CC4S3)cc2)c1 (configuration not stated),0.0,-1.1,1.4,-0.5,-2.5,8.7,x,x,
Cc1cc(OCC(=O)N2C[C@H]3C[C@@H](C2)c2cccc(=O)n2C3)c2c(C)c(C)c(=O)oc2c1,-4.5,-1.8,-0.7,39.6*,x,8.8,38.5*,22.9*,
O=C(CNc1ccc2ccccc2c1)N/N=C/c1cc2ccccc2nc1Cl,6.5,1.3,0.3,0.9,14.5,4.9,x,x,
Cn1c(=O)c2cc(NC(=O)NCc3ccccc3)ccc2n1C/C=C/c1ccccc1,x,x,x,77.2*,x,7.1,98.7*,60.3*,
Nc1ccc(O)c(C(=O)O)c1,-6.3,-9.2,2.1,x,-24.7,x,x,x,

# Assay outcomes from PubChem BioAssay.
